Compound activity from PubChem.
A selection: hits, their analogues and other compounds. The true share with any hit is near 3.6%.
KAT2A inh = inhibitors of human GCN5L2 histone acetyltransferase; GCN5L2 HAT assay, ThioGlo1 CoA-SH fluorescence; Q92830; Potency, µM (doses to about 58.9 µM), inactives show at the top dose activity change, negative = inhibition, actives largely listed as inhibitors; 0.21% of 390,000 active; AID 504327; also: potency is read from the fitted curve at half-maximal effect; % is scaled to controls: 0 for no effect and ±100 for the full control effect
Target sequence (Q92830 whole entry, looked up): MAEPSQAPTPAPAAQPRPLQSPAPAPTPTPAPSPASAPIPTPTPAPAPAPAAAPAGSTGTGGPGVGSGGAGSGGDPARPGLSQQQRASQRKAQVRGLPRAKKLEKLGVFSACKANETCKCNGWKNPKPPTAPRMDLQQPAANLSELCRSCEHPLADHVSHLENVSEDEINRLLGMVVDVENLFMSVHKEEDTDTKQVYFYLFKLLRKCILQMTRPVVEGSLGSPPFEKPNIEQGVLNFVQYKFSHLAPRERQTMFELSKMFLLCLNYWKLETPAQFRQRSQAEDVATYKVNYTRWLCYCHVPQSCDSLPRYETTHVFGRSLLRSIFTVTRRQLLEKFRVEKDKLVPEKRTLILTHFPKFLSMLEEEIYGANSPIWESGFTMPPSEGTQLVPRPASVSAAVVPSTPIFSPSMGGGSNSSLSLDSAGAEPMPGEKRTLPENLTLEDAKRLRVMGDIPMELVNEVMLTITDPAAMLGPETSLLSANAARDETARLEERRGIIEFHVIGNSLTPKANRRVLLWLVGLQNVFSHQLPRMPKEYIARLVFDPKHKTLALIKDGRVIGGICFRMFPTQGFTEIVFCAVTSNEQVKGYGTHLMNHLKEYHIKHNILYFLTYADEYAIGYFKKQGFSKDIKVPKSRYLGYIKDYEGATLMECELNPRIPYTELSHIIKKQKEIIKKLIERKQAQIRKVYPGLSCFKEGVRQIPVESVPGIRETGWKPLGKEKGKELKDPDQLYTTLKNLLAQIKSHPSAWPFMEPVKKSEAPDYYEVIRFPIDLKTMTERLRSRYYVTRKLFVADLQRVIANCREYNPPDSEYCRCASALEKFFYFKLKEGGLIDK
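GCN5L2 (20 nM) in 50mM HEPES pH 7.5, 0.1mM EDTA, 0.01% Tween-20 preincubated 15 min with compounds at room temperature. Reaction started with H3(1-25) 75uM, acetyl-CoA 70uM, ThioGlo1 50uM; CoA-thiol fluorescence (Ex340/Em540) read at 0 and 20 min.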
PI5P4K alpha inh = blocks human PI5P4K alpha kinase activity. P48426. PI5P4Kalpha enzyme, ADP-Glo luminescence, 60 min; stronger effect = lower value. max response, %. 1.2% of 330,000 active. AID 652105; active = max response of -50% or lower; inconclusive = between -30% and -50%; inactive = -30% or higher; also: value at the top dose of about 77 µM; % is scaled to controls: 0 for no effect and ±100 for the full control effect
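Compounds were pin-transferred onto PI5P4Kalpha and substrate in HEPES pH 7.4 buffer with EGTA, CHAPS and 5% DMSO. ATP (5 microM final) started the reaction, which ran 60 minutes at room temperature before ADP-Glo detection.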
PLK1 PBD block = PLK1 (human) polo-box domain binding inhibition | 2.8% of 360,000 active | AID 720504 | Plk1 PBD binding of FITC phosphopeptide, fluorescence polarization | Potency, µM, inactives show max response, negative = inhibition, hits mostly inhibitors | P53350; also: potency is read from the fitted curve at half-maximal effect; series mostly up to about 57 µM; % is scaled to controls: 0 for no effect and ±100 for the full control effect; nearly all actives have a fitted effect of over 65% in size
Rango-impB inh = Rango-importin beta binding inhibition | Rango CFP/YFP FRET sensor + importin beta, 45 min | Q14974 | 0.031% of 340,000 active | Potency, µM (doses to about 92.2 µM), for inactives: at the highest dose inhibition of complex formation; calls by dose curve;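 also: potency is read from the fitted curve at half-maximal effect; 0% = DMSO wells and 100% = buffer wells lacking importin beta; nearly all actives have a fitted effect of over 15% in size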
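Inhibition scored from the CFP 486 nm/YFP 530 nm FRET ratio 45 min after adding 0.125 microM importin beta to 50 nM Rango biosensor preincubated 5 min with compound (room temperature, PBS with DTT, Tween-20, BSA). No-importin wells as positive control.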
Rango release inh = prevents RanGTP from dissociating the Rango-importin beta complex; O95149+P62826; Biochemical FRET Rango-importin beta, RanGTP-induced dissociation; Potency, µM (titrated, usually from 46.1 µM), for the others: at the top dose activity change, negative = inhibition; 0.071% of 340,000 active; AID 540253; calls by dose curve; also: potency is read from the fitted curve at half-maximal effect; % of control where 0% means no effect; nearly all actives have a fitted effect of over 45% in size
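Two FRET readings bracket the reaction: one 5 min after compound meets Rango–importin beta, another 45 min after RanGTP-RCC1 (0.6 uM Ran, 0.2 uM RCC1, 2 mM GTP) is added. Only the second defines inhibition.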
VDR inh = vitamin D3 receptor (human) inhibition; AID 504847; VDR-SRC2-3 peptide fluorescence polarization, 2 h; Potency, µM, for inactives: max response, negative = inhibition, most hits filed as inhibitors; 0.93% of 400,000 active; also: potency is read from the fitted curve at half-maximal effect; % is scaled to controls: 0 for no effect and ±100 for the full control effect
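VDR–SRC2-3 interaction, FP format. Cmpds 23 nl via pintool, brief spin, 2 h ambient incubation.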
VDR inh confirm = confirmation of human vitamin D receptor inhibitors; shares compounds with VDR inh; VDR-coactivator inhibition assay, qHTS confirmation; Potency, µM, actives largely listed as inhibitors; 89% of 840 active; AID 602199; also: potency is read from the fitted curve at half-maximal effect
VDR FP = confirmation of human VDR-coactivator binding inhibitors, fluorescein label; shares compounds with VDR inh; 48% of 840 active; AID 602200; VDR-coactivator binding, fluorescein fluorescence polarization; Potency, µM (doses to about 57.1 µM), without a hit: at the top dose activity change, negative = inhibition, most hits filed as inhibitors; also: potency is read from the fitted curve at half-maximal effect
VDR bla reporter = confirmation of human vitamin D receptor inhibitors in reporter cells. Potency, µM (top dose mostly 46.1 µM), inactives show at the highest dose activity change, negative = inhibition, actives largely listed as inhibitors. shares compounds with VDR inh. VDR beta-lactamase reporter cells, FRET ratio; cells co-treated with VDR agonist LG190178. AID 602202. 23% of 840 active; also: potency is read from the fitted curve at half-maximal effect; % is scaled to controls: 0 for no effect and ±100 for the full control effect
VDR cytotox = counter-screen for vitamin D receptor inhibitors: cytotoxicity | 18% of 840 active | shares compounds with VDR inh | Potency, µM (highest dose often 48.3 µM), inactives show at the highest dose activity change, negative = cytotoxicity, usual class: cytotoxic | cytotoxicity counter-screen, cell viability, qHTS;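 also: potency is read from the fitted curve at half-maximal effect; plate controls were DMSO for no effect and high-concentration cycloheximide for full effect; nearly all actives have a fitted effect of over 75% in size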
* marks the source's active call; other numbers are inactive results; ? = inconclusive; . = not tested or not shown. Unless noted, calls follow the shape of the dose curve; as a rule, active = well fitted curve in the direction sought with a large enough effect; inconclusive = small, poorly fitted or top-dose-only effect, or another doubt; inactive = no such curve, though single readings can be large; an effect the other way counts as inactive or inconclusive.

SMILES | KAT2A inh | PI5P4K alpha inh | PLK1 PBD block | Rango-impB inh | Rango release inh | VDR inh | VDR inh confirm | VDR FP | VDR bla reporter | VDR cytotox
COc1ccc(CNCCNC(=O)c2nonc2N)cc1OC | 3% | . | -10% | 3% | -4% | 1% | . | . | . | .
COc1ccc(CNC(=O)N2CCN(c3cccc(C)c3C)CC2)cc1OC | -2% | 6 | -1% | -1% | 2% | 5% | . | . | . | .
Cc1ccc(NC(=O)c2nc(S(=O)(=O)Cc3ccccc3F)ncc2Cl)cc1C | . | . | . | . | . | . | 3.2* | 3.2µM* | 9.2µM* | 15µM*
N#Cc1c(NC(=O)C2CC(c3ccccc3Cl)=NO2)sc2c1CCC2 (stereo not drawn) | -7% | . | ? | 0% | 0% | 12% | . | . | . | .
O=C(OCCN1CCOCC1)c1ccc(OCCN2CCOCC2)cc1 | 1% | -1 | -4% | 5% | 16% | 8% | . | . | . | .
O=C(/C=C/c1ccc(Br)cc1)c1ccco1 | -2% | -10 | -18% | 0% | 9% | 45µM* | 24* | ? | 13% | 13%
C/C=C/Cn1c(SCCCc2ccccc2)nc2c1c(=O)[nH]c(=O)n2C | 4% | -2 | -18% | 0% | -4% | 11% | . | . | . | .
C#CCOc1ccc(/C=C2/C(=O)ON=C2C)cc1Cl | -2% | -15 | 2.1µM* | 8% | 14% | 45µM* | 6* | ? | -3% | 9%
CCC1(c2ccc(O)cc2)NC(=O)N(C)C1=O (stereo not drawn) | -11% | . | . | . | . | 16% | . | . | . | .
COc1ccc(/C=C/C(=O)c2ccccn2)cc1 | -14% | -17 | -12% | ? | ? | 40µM* | 34* | ? | 34% | -14%
O=C(Nc1cccc(Cl)c1Cl)c1ccc2c(c1)N(Cc1cccc(Cl)c1)C(=O)c1ccccc1S2(=O)=O | -9% | . | . | . | . | 12% | . | . | . | .
O=C1C2C3C=CC([C@@H]2C(=O)N1c1nccs1)C31CC1 (stereo partly drawn) | -6% | 4 | -3% | 0% | 2% | -1% | . | . | . | .
CC(=O)c1ccc(N=C2C(=O)Nc3ccccc32)cc1 | -1% | -4 | ? | -3% | -15% | 4µM* | 3.4* | 3.5µM* | 16% | -7%
COc1ccc(N(C)C(=O)c2cn(C3CCCCC3)c(=O)c3c2c2ccccc2n3C)cc1 | -3% | . | . | . | . | -9% | . | . | . | .
O=C1CC(=O)N(CCNc2ncc(C(F)(F)F)cc2Cl)C(=O)N1 | 2% | 0 | 4% | -4% | -12% | -18% | . | . | . | .
N#CC(C#N)=C1C=C2C=C(N3CCCCC3)CCC2CC1 (stereo not drawn) | -3% | 1 | -5% | ? | ? | ? | . | . | . | .
CN(C)c1ccc(NC(N)=S)cc1 | -3% | -7 | -11% | 7% | -16% | -13% | . | . | . | .
O=[N+]([O-])c1ccc(Nc2ccccc2)c2nonc12 | -3% | -26 | -8% | 1% | 20% | 3% | . | . | . | .
CC(CN1CCCCC1)OC(=O)c1ccc2c(c1)OCO2 (stereo not drawn) | 0% | -4 | 1% | -1% | 8% | 9% | . | . | . | .
O=C1NC(=NCc2ccccc2)S/C1=C\c1ccccc1 | 21% | -5 | -9% | 5% | 7% | -4% | . | . | . | .
COc1ccc(C=NNC(=O)CCCCC(=O)NN=Cc2ccc(OC)cc2)cc1 | . | 3 | -1% | 1% | 24% | 2% | . | . | . | .
COc1cc(-c2cc(C(=O)Nc3cc(S(=O)(=O)N4CCOCC4)ccc3O)c3ccccc3n2)cc(OC)c1OC | -20% | ? | 17µM* | 4% | 3% | ? | ? | 32µM* | 1% | 29%
N#Cc1c(NC(=O)Cn2nc(C(F)(F)F)c3c2CCCC3)sc2c1CCC2 | -5% | ? | 3µM* | 0% | 3% | 79µM* | 6.7* | ? | 4% | 0%
O=C(c1ccco1)N1CCN(C(c2ccccc2)c2nnnn2Cc2cccs2)CC1 (stereo not drawn) | -12% | 1 | -7% | 0% | -5% | -10% | . | . | . | .
Nc1nc(SCC(=O)N2N=C3/C(=C\c4ccco4)CCCC3C2c2ccco2)n[nH]1 (stereo not drawn) | . | ? | -7% | 2% | 18% | 1% | . | . | . | .
SMILES | KAT2A inh | PI5P4K alpha inh | PLK1 PBD block | Rango-impB inh | Rango release inh | VDR inh | VDR inh confirm | VDR FP | VDR bla reporter | VDR cytotox
CC1=NOC(=O)/C1=C\c1ccc(-c2ccc(Cl)cc2Cl)o1 | -17% | ? | 0.42µM* | 0% | 24% | 22µM* | 3.8* | 2.2µM* | ? | ?
O=C1C(Cl)=C(NS(=O)(=O)c2ccc([N+](=O)[O-])cc2)C(=O)c2ccccc21 | -11% | 102 | ? | -3% | 13% | 22µM* | 6* | ? | ? | ?
COc1cc(C2Oc3ccccc3C=C2[N+](=O)[O-])cc(OC)c1OC (stereo not drawn) | -11% | -2 | 4.2µM* | 1% | 0% | 22µM* | 17* | ? | ? | ?
Cc1cc(N2CCN(c3cccc(C)c3C)CC2)n2nc(C)c(-c3ccc(Cl)cc3)c2n1 | -2% | . | . | . | . | 3% | . | . | . | .
Cc1ccc(/C=c2\sc3nc(-c4cccnc4)nn3c2=O)cc1 | -8% | -18 | -13% | 0% | -1% | ? | 2.2* | 1.1µM* | 3% | 18%
Cc1ccccc1CS(=O)(=O)c1nnc([C@H](CC(C)C)NC(=O)OC(C)(C)C)o1 | -4% | . | 8.9µM* | 5% | -2% | 20µM* | 11* | 7.1µM* | ? | ?
O=C1Nc2ccc(Br)cc2/C1=C/C(=O)c1ccc2c(c1)OCO2 | -8% | ? | ? | 1% | -18% | 40µM* | ? | ? | ? | ?
CCOc1cc(/C=C2/C(=O)ON=C2C)ccc1OCc1ccc(F)cc1 | -1% | . | ? | 0% | 4% | 79µM* | ? | 157% | -5% | -34%
CCOc1cc(/C=C\[N+](=O)[O-])ccc1OCC(=O)N1CCOCC1 | 2% | -18 | 21µM* | -5% | -17% | 28µM* | 27* | ? | ? | ?
CS(=O)(=O)C1=NSC2=NC(=O)/C(=C\c3ccc(OC(=O)c4ccco4)cc3)C(=N)N21 | -2% | . | . | . | . | . | . | . | . | .
CCOC(=O)c1ccc(N=Cc2nc(-c3ccccc3)oc2OC(C)=O)cc1 | -6% | . | 4.7µM* | -1% | -3% | 18µM* | 4.2* | ? | 2% | -9%
CN(C)CC1CCC/C(=C\c2ccc(OC(=O)/C=C/c3ccc(Cl)c(Cl)c3)cc2)C1=O (stereo not drawn) | . | -2 | -19% | 8% | 11% | ? | . | . | . | .
